Experimental findings from PubChem BioAssay (Tox21) are described below.

Unmarked numbers belong to inactive results. Inconclusive results are not listed. Activity calls are given as the source filed them. Unless noted, calls follow the shape of the full dose curve.

The nature of experiment [1]: Nuclear factor erythroid 2-related factor 2/antioxidant responsive element (Nrf2/ARE) small molecule agonists: qHTS cell viability counter screen in human keratinocytes (AID 1919968; active = well fitted curve in the direction sought with a large enough effect in the repeat runs; an effect the other way counts as inactive or inconclusive; also: nearly all actives have a fitted effect of over 55% in size). An outline of the steps: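 Seed 1,500 KeratinoSens cells per well, then incubate 5 h at 37 C/5% CO2. Add compounds in DMSO and incubate 23 h. Add CellTiter-Fluor, wait 1 h and read fluorescence.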
A general note: Quantitative high-throughput screening tests each substance at several concentrations.

A short description of experiment [2]: Nuclear factor erythroid 2-related factor 2/antioxidant responsive element (Nrf2/ARE) small molecule agonists: luciferase reporter gene qHTS assay in human keratinocytes (AID 1919969). Also: nearly all actives have a fitted effect of over 35% in size. Also: potency is read from the fitted curve at half-maximal effect. On the technique in general: Reporter assays use an easily measured gene product as a stand-in for the process of interest.
For experiment [3], the target named is Gonadotropin-releasing hormone receptor (Homo sapiens) (UniProt P30968). The experiment in a line: Human gonadotropin-releasing hormone receptor (GnRHR) small molecule agonists, calcium flux assay in GnRHR-HEK293 cells (AID 1920063). Also: nearly all actives have a fitted effect of over 35% in size. An outline of the steps: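 Cells: HEK293 stably expressing human GnRHR. Steps: overnight (18 h) culture, 1 h calcium dye loading at 37 C, compound addition, kinetic fluorescence read at 480/540 nm. Each compound tested at 15 concentrations in triplicate.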
Sequence of Gonadotropin-releasing hormone receptor (Homo sapiens) (P30968 whole entry, looked up): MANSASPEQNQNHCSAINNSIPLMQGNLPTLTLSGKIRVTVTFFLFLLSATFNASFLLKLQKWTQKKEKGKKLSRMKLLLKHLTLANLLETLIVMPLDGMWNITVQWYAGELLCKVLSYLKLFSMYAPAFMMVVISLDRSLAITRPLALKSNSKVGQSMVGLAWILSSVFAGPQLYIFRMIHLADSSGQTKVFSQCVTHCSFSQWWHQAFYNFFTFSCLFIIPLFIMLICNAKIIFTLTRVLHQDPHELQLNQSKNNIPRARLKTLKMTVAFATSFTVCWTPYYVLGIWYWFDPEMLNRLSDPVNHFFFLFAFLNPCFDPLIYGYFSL
(In general: Calcium flux is commonly read through the fluorescence of an indicator in the cells.)

In experiment [4] the target is KiSS-1 receptor (Homo sapiens) (UniProt Q969F8). The experiment in a line: Human kisspeptin (KISS1R) small molecule agonists, calcium flux assay in KISS1R-HEK293 cells (AID 1920064; active = well fitted curve in the direction sought with a large enough effect in the repeat runs; an effect the other way counts as inactive or inconclusive). An outline of the steps:
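Cells plated and incubated 18 h; dye added, 1 h at 37 C; compounds in DMSO pinned in; signal read at 480/540 nm every second for 3 min. Each compound tested at 15 concentrations in triplicate.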

A short description of experiment [5]: G protein-coupled receptor (GPCR) small molecule agonists, calcium flux assay: HEK293 wild type cell line counter screen (AID 1920065). An outline of the steps:
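Counter-screen of the Tox21 10K library for non-specific calcium release: dye-loaded cells received compounds in DMSO and were monitored by kinetic fluorescence (480/540 nm, 3 min). Fifteen concentrations, run in triplicate.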

Experiment [6] is described as follows: p53 small molecule agonists, cell-based qHTS assay with human liver microsomes (AID 1963577). An outline of the steps:
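Compounds act here after metabolic activation: human liver microsomes and NADPH, both at 0.5 mg/mL final, were co-added to p53RE-bla cells. Incubation ran 16 h at 37 C, followed by LiveBLAzer detection.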

Experiment [7] can be described thus: p53 small molecule agonists, cell-based qHTS assay with rat liver microsomes (AID 1963578). An outline of the steps: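 Read-out is beta-lactamase reporter fluorescence (LiveBLAzer, 2 h, room temperature, dark) in p53RE-bla cells treated 16 h at 37 C with compound, rat liver microsomes and NADPH, both 0.5 mg/mL final.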
Experiment [8] can be described thus: p53 small molecule agonists, cell-based qHTS assay with human liver microsomes: qHTS cell viability counter screen (AID 1963579). Also: nearly all actives have a fitted effect of over 45% in size. An outline of the steps:
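Cells carrying the p53 response-element beta-lactamase reporter are treated for 16 h at 37 C with test compounds in the presence of human liver microsomes and NADPH (both 0.5 mg/mL final); ATP-based CellTiter-Glo luminescence then reports viability.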

Experiment [9] can be described thus: p53 small molecule agonists, cell-based qHTS assay: qHTS cell viability counter screen (AID 1963581). Also: nearly all actives have a fitted effect of over 45% in size. An outline of the steps:
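Cells: HCT-116 with p53 response element-driven beta-lactamase. Treatment: 16 h, 37 C, compounds in DMSO. Read: CellTiter-Glo luminescence after 30 min RT.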

The nature of experiment [10]: p53 small molecule agonists, cell-based qHTS assay (AID 1963582; active = well fitted activation curve with a large enough effect in the signal ratio in the repeat runs, not every such curve was filed as active; the % refers to the signal ratio). An outline of the steps: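 Quantitative HTS in p53RE-bla cells: after a 5 h settling period, compounds delivered in DMSO were left on cells for 16 h at 37 C, and reporter induction was measured as fluorescence following 2 h substrate loading.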
The target in experiment [11] is 5-hydroxytryptamine receptor 2A (Homo sapiens) (UniProt P28223). The experiment in a line: 5-hydroxytryptamine receptor 2A (HTR2A) small molecule antagonists, cell-based qHTS assay (AID 1963586). Also: nearly all actives have a fitted effect of over 45% in size. An outline of the steps: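 Antagonist-mode intracellular calcium assay: DOI (4 nM) added after 5 min compound pre-incubation at room temperature to dye-loaded HTR2A-CHO cells. Fluorescence followed for 3 min, sampled every second.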
Sequence of 5-hydroxytryptamine receptor 2A (Homo sapiens) (P28223 whole entry, looked up): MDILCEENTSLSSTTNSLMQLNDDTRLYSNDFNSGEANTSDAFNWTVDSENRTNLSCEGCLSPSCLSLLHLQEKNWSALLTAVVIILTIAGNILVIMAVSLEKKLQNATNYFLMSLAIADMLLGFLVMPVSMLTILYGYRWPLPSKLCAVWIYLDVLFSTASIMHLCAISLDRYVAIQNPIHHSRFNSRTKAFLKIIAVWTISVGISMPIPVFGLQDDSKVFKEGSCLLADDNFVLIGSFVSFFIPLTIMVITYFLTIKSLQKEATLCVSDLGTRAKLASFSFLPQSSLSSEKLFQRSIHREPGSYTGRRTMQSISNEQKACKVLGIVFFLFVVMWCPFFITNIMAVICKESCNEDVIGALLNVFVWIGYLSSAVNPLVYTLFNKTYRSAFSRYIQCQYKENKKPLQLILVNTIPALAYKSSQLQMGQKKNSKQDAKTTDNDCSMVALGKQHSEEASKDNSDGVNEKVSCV

The target is the same in experiment [12]. The experiment in a line: 5-hydroxytryptamine receptor 2A (HTR2A) small molecule agonists, cell-based qHTS assay (AID 1963587). Also: nearly all actives have a fitted effect of over 30% in size. An outline of the steps:
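Kinetic calcium-flux fluorescence (2 min, 1 sec intervals) after compound addition in agonist mode. HTR2A-CHO cells were cultured 18 h, then dye-loaded 1 h at 37 C.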

In experiment [13] the target is Muscarinic acetylcholine receptor M1 (Homo sapiens) (UniProt P11229). The experiment can be described thus: Cholinergic receptor muscarinic 1 (CHRM1) small molecule antagonists, cell-based qHTS assay (AID 1963588). Also: nearly all actives have a fitted effect of over 40% in size. An outline of the steps: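 CHRM1-CHO calcium-flux assay, antagonist mode. Cells were seeded 18 h, dye-loaded 1 h at 37 C and given compound for 5 min at RT, then acetylcholine was added at 50nM. FDSS fluorescence was read 3 min; 15 concentrations, three runs.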
Sequence of Muscarinic acetylcholine receptor M1 (Homo sapiens) (P11229 whole entry, looked up): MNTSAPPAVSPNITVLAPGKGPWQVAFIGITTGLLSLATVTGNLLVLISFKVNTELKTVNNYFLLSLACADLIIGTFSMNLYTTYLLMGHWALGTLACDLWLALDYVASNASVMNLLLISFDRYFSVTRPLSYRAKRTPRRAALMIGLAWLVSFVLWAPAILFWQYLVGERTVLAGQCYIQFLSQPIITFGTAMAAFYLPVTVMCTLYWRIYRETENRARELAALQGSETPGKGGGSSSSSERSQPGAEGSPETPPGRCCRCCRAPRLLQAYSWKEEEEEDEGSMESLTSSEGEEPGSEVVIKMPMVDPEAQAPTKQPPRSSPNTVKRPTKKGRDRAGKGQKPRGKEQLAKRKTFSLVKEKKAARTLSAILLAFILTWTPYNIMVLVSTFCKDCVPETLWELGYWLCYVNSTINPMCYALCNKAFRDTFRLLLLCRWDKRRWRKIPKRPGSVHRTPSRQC

Experiment [14] has the same target. The experiment can be described thus: Cholinergic receptor muscarinic 1 (CHRM1) small molecule agonists, cell-based qHTS assay (AID 1963589). Also: nearly all actives have a fitted effect of over 35% in size. An outline of the steps: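 Agonist-mode qHTS in CHO cells stably carrying human muscarinic M1. Intracellular calcium is tracked by fluorescence every second after compound transfer; each compound runs at 15 concentrations in three independent runs.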

Experiment [15] is described as follows: cAMP Responsive Elements (CRE) small molecule agonists, cell-based qHTS assay (AID 1963590). An outline of the steps:
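Agonist mode qHTS in CRE-bla HEK 293T cells: compounds dosed from DMSO for 3 h at 37 C/5% CO2, followed by LiveBLAzer B/G FRET substrate for 2 h at room temperature.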

For experiment [16], the target named is Beta-2 adrenergic receptor (Homo sapiens) (UniProt P07550). The experiment in a line: Adrenergic beta2 receptor (ADRB2) small molecule antagonists, cell-based qHTS assay (AID 1963592). Also: series mostly up to about 92 µM; nearly all actives have a fitted effect of over 50% in size. An outline of the steps:
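Cells (CHO, stable ADRB2 overexpression) incubated 18-20hr at 37C; compounds added from DMSO; agonist mix (1nM isoproterenol, 100uM IBMX, 25uM Ro-20-1724) added; 0.5hr RT; d2-cAMP and anti-cAMP-cryptate added; 1hr RT; 665/615 nm read.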

In experiment [17] the target is D(2) dopamine receptor (Homo sapiens) (UniProt P14416). The experiment in a line: Dopamine D2 receptor (DRD2) small molecule agonists, cell-based qHTS assay (AID 1963594). Also: nearly all actives have a fitted effect of over 35% in size. An outline of the steps:
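cAMP accumulation in DRD2-HEK293 cells measured by HTRF after 1 h detection; compounds added 10 min before NKH477 (200nM […]) forskolin-analogue stimulation, 30 min at room temperature, with Ro20-1724 present at 0.1 mM final.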

The target is the same in experiment [18]. The experiment can be described thus: Dopamine D2 receptor (DRD2) small molecule antagonists, cell-based qHTS assay (AID 1963595; active = well fitted inhibition curve with a large enough effect in the signal ratio in the repeat runs, with a control signal flat; the % refers to the signal ratio). An outline of the steps:
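Antagonism was scored as restored cAMP in HEK293-DRD2 cells. These cells were stimulated with 200 nM NKH477 and 12 nM quinpirole for 30 min at room temperature, in the presence of 0.1 mM Ro20-1724.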

Experiment [19] is described as follows: cAMP Responsive Elements (CRE) small molecule antagonists, cell-based qHTS assay (AID 1963591; active = well fitted inhibition curve with a large enough effect in the signal ratio in the repeat runs, not every such curve was filed as active; the % refers to the signal ratio). An outline of the steps:
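Antagonist mode: test compounds are co-incubated with the adenylyl cyclase activator NKH477 (0.25 uM final) on CRE-bla HEK293T cells for 3 h at 37 °C, followed by LiveBLAzer substrate loading.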

Sequence of KiSS-1 receptor (Homo sapiens) (Q969F8 whole entry, looked up): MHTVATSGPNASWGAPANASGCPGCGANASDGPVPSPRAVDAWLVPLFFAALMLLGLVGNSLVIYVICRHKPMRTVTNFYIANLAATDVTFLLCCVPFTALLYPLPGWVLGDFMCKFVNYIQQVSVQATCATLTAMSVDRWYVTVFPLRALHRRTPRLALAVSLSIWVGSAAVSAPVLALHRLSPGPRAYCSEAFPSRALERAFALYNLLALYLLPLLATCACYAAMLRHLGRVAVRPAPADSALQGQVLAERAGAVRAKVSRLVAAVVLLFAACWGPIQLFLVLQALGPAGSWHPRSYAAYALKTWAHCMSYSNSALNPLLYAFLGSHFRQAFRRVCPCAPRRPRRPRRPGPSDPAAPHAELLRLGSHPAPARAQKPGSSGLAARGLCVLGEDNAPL
Sequence of Beta-2 adrenergic receptor (Homo sapiens) (P07550 whole entry, looked up): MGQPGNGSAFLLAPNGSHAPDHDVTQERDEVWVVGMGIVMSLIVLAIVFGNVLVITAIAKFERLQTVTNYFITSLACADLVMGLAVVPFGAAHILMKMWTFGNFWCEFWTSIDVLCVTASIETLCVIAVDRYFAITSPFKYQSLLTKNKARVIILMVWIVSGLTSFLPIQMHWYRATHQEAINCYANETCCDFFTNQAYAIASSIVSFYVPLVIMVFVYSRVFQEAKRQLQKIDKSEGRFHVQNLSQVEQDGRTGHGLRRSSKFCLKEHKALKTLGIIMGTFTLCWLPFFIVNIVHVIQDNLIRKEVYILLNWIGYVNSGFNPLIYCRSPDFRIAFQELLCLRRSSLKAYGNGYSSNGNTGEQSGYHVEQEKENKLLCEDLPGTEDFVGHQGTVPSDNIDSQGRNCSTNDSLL
Sequence of D(2) dopamine receptor (Homo sapiens) (P14416 whole entry, looked up): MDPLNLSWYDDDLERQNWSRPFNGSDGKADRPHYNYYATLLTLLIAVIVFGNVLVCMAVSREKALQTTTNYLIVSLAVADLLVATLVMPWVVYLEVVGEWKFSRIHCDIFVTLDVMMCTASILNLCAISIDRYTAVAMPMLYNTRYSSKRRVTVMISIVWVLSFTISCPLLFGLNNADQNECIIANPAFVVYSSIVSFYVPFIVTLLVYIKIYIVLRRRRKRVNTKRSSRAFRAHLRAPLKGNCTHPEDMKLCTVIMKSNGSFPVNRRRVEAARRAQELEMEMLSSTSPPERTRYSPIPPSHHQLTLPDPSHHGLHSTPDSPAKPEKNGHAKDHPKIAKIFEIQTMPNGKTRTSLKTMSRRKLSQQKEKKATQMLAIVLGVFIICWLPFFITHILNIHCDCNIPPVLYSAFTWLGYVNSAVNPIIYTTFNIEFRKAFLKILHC

As to `O=S(=O)(O)c1ccc(O)c2ncccc12`, the Potency entry in [1], in experiment [2], in experiment [3], in experiment [6], in [7] and in experiment [8] was “inactive” in each case. Further, the Potency result in [9], in [10], in experiment [11], in experiment [12], in [13] and in experiment [14] was “inactive” in each case. For the same compound, the Potency entry in experiment [15], in experiment [16], in [17] and in experiment [18] was “inactive” each time. In addition, the result in [4] and in experiment [5] was inactive.

Turning to `c1ccc(CN(CC2=NCCN2)c2ccccc2)cc1`, the Potency result in experiment [1], in [2], in [3], in [6], in experiment [7] and in [8] was “inactive” each time. Further, the Potency entry in [9], in [10], in [12], in experiment [14], in experiment [15] and in [19] was “inactive” throughout. In addition, the Potency result in [16], in experiment [17] and in [18] was “inactive” each time. In addition, the result in experiment [4] and in [5] was inactive.

Take `O=c1[nH]ncc2ccccc12`: the Potency entry in experiment [1], in experiment [2], in experiment [3], in experiment [6], in experiment [7] and in experiment [8] was “inactive” each time. The Potency entry in experiment [9], in experiment [10], in [11], in [12], in [13] and in [14] was “inactive” each time. Besides, the Potency result in experiment [15], in [19], in experiment [16], in experiment [17] and in experiment [18] was “inactive” in each case. Moreover, the outcome in experiment [4] and in experiment [5] was inactive.

For the compound `Cc1cn([C@@H]2O[C@H](CO)[C@@H](O)[C@@H]2F)c(=O)[nH]c1=O`, the Potency result in experiment [1], in [2], in experiment [3], in experiment [6], in experiment [7] and in experiment [8] was “inactive” throughout. For the same compound, the Potency result in experiment [9], in [10], in experiment [12], in experiment [13], in experiment [14] and in experiment [15] was “inactive” each time. The Potency result in [19], in experiment [16] and in [18] was “inactive” throughout. The result in [4] and in experiment [5] was inactive.

In the case of `CO/N=C(\C(=O)O)c1csc(NC(=O)CCl)n1`, the Potency entry in experiment [1], in experiment [2], in experiment [3], in experiment [6], in experiment [7] and in experiment [8] was “inactive” in each case. The Potency result in experiment [9], in [10], in experiment [11], in experiment [12], in experiment [13] and in experiment [14] was “inactive” throughout. The Potency result in [19], in experiment [16], in experiment [17] and in experiment [18] was “inactive” each time. Further, the outcome in [4] and in experiment [5] was inactive.

For the compound `CCCCCc1ccco1`, the Potency result in experiment [1], in experiment [3], in [6], in experiment [7], in experiment [8] and in experiment [9] was “inactive” each time. The Potency entry in [10], in experiment [11], in experiment [12], in experiment [14], in experiment [19] and in experiment [16] was “inactive” in each case. In addition, the Potency result in [17] and in [18] was “inactive” in each case. Besides, the Potency in experiment [2] was 44.7 µM (active). Moreover, the outcome in experiment [4] and in experiment [5] was inactive.

For the compound `CC1=NN(c2ccc(C(=O)O)cc2)C(=O)C1`, the Potency entry in experiment [1], in experiment [2], in experiment [3], in [6], in [7] and in experiment [8] was “inactive” in each case. Further, the Potency result in experiment [9], in [10], in [11], in [12], in experiment [13] and in [15] was “inactive” in each case. The Potency entry in [19], in [16], in experiment [17] and in [18] was “inactive” each time. Also, the result in experiment [4] and in experiment [5] was inactive.
